Rango-impB inh = inhibitors of Rango-importin beta complex formation | Potency, µM (doses to about 92.2 µM) | Rango CFP/YFP FRET sensor + importin beta, 45 min | Q14974 | 340,000 tested, 0.031% active; calls by dose curve; note: nearly all actives have a fitted effect of over 15% in size
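FRET biosensor Rango (snurportin 1 IBB between N-terminal EYFP and C-terminal Cerulean), 50 nM in PBS/1 mM DTT/0.02% Tween-20/0.1% BSA, preincubated 5 min RT with compound; 0.125 microM importin beta added, 45 min RT, CFP/YFP FRET ratio read.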
TDP1 block = inhibitors of human tyrosyl-DNA phosphodiesterase TDP1; Q9NUW8; recombinant TDP1, AlphaScreen DNA substrate cleavage; Potency, µM (doses to about 130 µM), most hits filed as inhibitors; 350,000 tested, 0.28% active; AID 485290; note: nearly all actives have a fitted effect of over 40% in size
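AlphaScreen read-out: signal falls as enzyme removes the 3' tyrosine-FITC from a 5'-biotinylated DNA oligo (15 nM, 5 min, RT). Enzyme was E. coli-made recombinant Tdp1 at 1 nM, exposed to compound for 15 min beforehand; beads 10 ug/ml, 10 min.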
ALOX12 inh = ALOX12 (human) lipoxygenase inhibition; purified 12hLO, xylenol orange hydroperoxide absorbance; Potency, µM (series often up to 108 µM), most hits filed as inhibitors; 580,000 tested, 1.1% active
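Purified human 12hLO at 150 nM in 25 mM Hepes, 0.01% Triton X-100, pH 7.0, preincubated 15 min at room temperature with compound. Reaction started with 40 uM arachidonic acid, 30 min at room temperature. Hydroperoxide measured by Fe-xylenol orange, 573/405 nm absorbance ratio.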
Rango dissoc inh = inhibitors of RanGTP-induced Rango-importin beta complex dissociation; O95149+P62826; Biochemical FRET Rango-importin beta, RanGTP-induced dissociation; Potency, µM (highest dose often 46.1 µM); 340,000 tested, 0.071% active; AID 540253; calls by dose curve; note: nearly all actives have a fitted effect of over 45% in size
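Two FRET readings bracket the reaction: one 5 min after compound meets Rango–importin beta, another 45 min after RanGTP-RCC1 (0.6 uM Ran, 0.2 uM RCC1, 2 mM GTP) is added. Only the second defines inhibition.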
ClpP mod = qHTS Assay for Activators of ClpP; ATP-dependent Clp protease proteolytic subunit (Bacillus subtilis (strain 168)), P80244; purified B. subtilis ClpP, FRET peptide cleavage, 20 min; Potency, µM (titrated, usually from 57.5 µM); 340,000 tested, 1.9% active; AID 651965, 2013; active = well fitted falling curve with a large enough effect; inconclusive = small, poorly fitted or top-dose-only effect; inactive = no such curve, though single readings can be large or run the other way; note: the source files actives as falling curves though it sought activators and does not explain the sign; nearly all actives have a fitted effect of over 65% in size
Target sequence (P80244 whole entry, looked up): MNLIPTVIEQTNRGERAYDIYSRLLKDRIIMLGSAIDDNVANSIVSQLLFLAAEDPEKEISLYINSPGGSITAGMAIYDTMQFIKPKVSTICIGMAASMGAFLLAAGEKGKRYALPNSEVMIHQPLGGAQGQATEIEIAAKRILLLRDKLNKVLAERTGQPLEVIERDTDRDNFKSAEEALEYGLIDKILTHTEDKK
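ClpP 10 microg/mL final, pH 8 Tris/KCl buffer with BSA, glycerol, Tween-20; compound pinned in; FRET-FV substrate; RT 20 min; Ex320/Em430; ΔFRET vs ADEP 5.8 microM, DMSO, no enzyme.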
TSG101-PTAP inh = blocks PTAP/TSG101 interaction to inhibit HIV-1 budding; Fluorescence polarization, FITC-PTAP peptide / Tsg101 binding; Potency, µM (highest dose often 115 µM), usual class: inhibitors; 340,000 tested, under 10 active; AID 493005; active = well fitted inhibition curve with a large enough effect in the main read-out, with a control signal flat, not every such curve was filed as active; inconclusive = small, poorly fitted or top-dose-only effect, or effect the other way, or a change in a side signal; inactive = no such curve, though single readings can be large or run the other way
Target sequence (Q99816 whole entry, looked up): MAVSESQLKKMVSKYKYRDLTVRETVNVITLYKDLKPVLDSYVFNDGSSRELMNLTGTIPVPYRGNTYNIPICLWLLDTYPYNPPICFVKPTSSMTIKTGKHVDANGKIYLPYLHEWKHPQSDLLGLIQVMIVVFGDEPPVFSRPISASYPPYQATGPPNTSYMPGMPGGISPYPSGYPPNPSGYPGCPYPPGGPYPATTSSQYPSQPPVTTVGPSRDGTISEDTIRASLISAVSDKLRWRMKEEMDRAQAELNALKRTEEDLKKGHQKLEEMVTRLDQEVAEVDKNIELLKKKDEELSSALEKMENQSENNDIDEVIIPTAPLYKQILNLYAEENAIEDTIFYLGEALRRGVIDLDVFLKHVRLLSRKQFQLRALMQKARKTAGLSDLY
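Compounds were pin-transferred onto Tsg101 binding domain (10 uM final) in HEPES pH 7.5 buffer, then FITC-PTAP peptide was added at 50 nM final. After 20 min at RT, polarization reported peptide displacement across a qHTS concentration series.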
A number is an active result; i = inactive; ? = inconclusive; nt = no result given; ! = not active in a repeat; [ ] = another dose, or the depositor's remark. A selection: hits, their analogues and other compounds. The true share with any hit is near 2.4%. Unless noted, calls come from the whole dose curve; as a rule, active = well fitted curve in the direction sought with a large enough effect; inconclusive = small, poorly fitted or top-dose-only effect, or another doubt; inactive = no such curve, though single readings can be large; an effect the other way counts as inactive or inconclusive.

SMILES | Rango-impB inh | TDP1 block | ALOX12 inh | Rango dissoc inh | ClpP mod | TSG101-PTAP inh
Cc1nc(S/C(=C/c2ccc(-c3ccc(C(=O)O)cc3)o2)C(=O)O)n[nH]1 | ? | 4µM | i | ? | i | i
O=C(CN1CCCCC1)NN(Cc1ccccc1)c1ccccc1 | i | nt | 14.1µM | ? | nt | i
O=C(CN1C(=O)/C(=C\c2cccc(F)c2)Oc2ccccc21)N1CCN(c2ccccn2)CC1 | i | i | i | i | i | i
O=C(c1ccccc1)C(CN1CCCCC1)c1ccccc1 (configuration not stated) | i | nt | 44.7µM | i | nt | i
COc1ccc(C(=O)N2CCC(c3nn(-c4ccc(OC)cc4)c(=O)[nH]3)CC2)cc1 | nt | nt | i | nt | nt | nt
O=C(CSc1ccc(Cl)cc1)Nc1cccc(-c2nc3ccccc3[nH]2)c1 | i | i | i | i | 13µM | i
CC(C)CS(=O)(=O)Nc1ccc([C@H]2OCC(=O)N(C(C)C)[C@@H]2CO)cc1 | nt | nt | i | nt | nt | nt
O=C(O)c1cccc(N2C(=O)/C(=C/c3ccc([N+](=O)[O-])cc3)C=C2c2ccccc2)c1 | i | i | 35µM | i | i | i
Cc1ccc(C)c(N2CCN(CCCNC(=O)Cn3c(-c4cccs4)cc4ccccc43)CC2)c1 | nt | i | i | nt | 28.2µM | nt
COc1ccc(OC)c(NC(=O)Cn2c(N3CCc4ccccc4C3)nc(C)cc2=O)c1 | nt | nt | i | nt | nt | nt
COc1ccc(CCNC(=O)CSc2ccc3nnc(CCNC(=O)c4ccc(C)cc4)n3n2)cc1OC | ? | nt | i | 6.5µM | i | i
COC(=O)c1ccn(CSc2cc(Cl)ccc2Cl)n1 | i | i | i | i | i | i
CN(Cc1cccnc1)C(=O)c1nccnc1N | nt | nt | i | nt | nt | nt
O=C(NCc1cccc(Cl)c1)c1cnc2c(c1)N(C(=O)CCc1ccccc1)CCC2 | nt | nt | i | nt | nt | nt
Clc1ccc(SCCOCCN2CCCCCC2)cc1 | i | nt | 0.56µM | i | i | i
CCc1ccc(C(=O)N2C[C@@H](COC)[C@H](c3nc(C)no3)C2)cc1 | nt | nt | i | nt | nt | nt
COc1ccc(-c2n[nH]c(=S)n2-c2ccc(C)cc2C)cc1 | i | nt | 6.3µM | i | i | i
O=C(Cc1ccc(Cl)cc1)N1CCC2(CC1)NC(=O)N(c1cccc(F)c1)N2 | nt | nt | 3.16µM | nt | nt | nt
CCOc1ccc(CC(=O)N2CCC[C@H]2c2nc(-c3ccccc3)no2)cc1 | nt | nt | i | nt | nt | nt
Cc1ccc(C(=O)c2sc(Nc3ccc(Cl)cc3C)nc2N)cc1 | nt | nt | 28µM | nt | nt | nt
Cc1ccccc1CC(=O)N1CCC2(CC1)NC(=O)N(c1cccc(F)c1)N2 | nt | nt | 2.82µM | nt | nt | nt
COc1cc(/C=C/c2nc3ccccc3o2)ccc1OC(C)C | nt | nt | i | nt | nt | nt
CC(=O)N1CCC(CC(=O)N2CCCC(c3[nH]ccc3C(N)=O)C2)CC1 (configuration not stated) | nt | nt | i | nt | nt | nt
CCc1ccc(C(=O)NC(=S)Nc2ccc3c(c2)OCCO3)cc1 | i | i | 14µM | i | i | i
CC(C)Cc1cc(C(=O)N2CCN(CCOc3ccccc3)CC2)on1 | nt | nt | i | nt | nt | nt
SMILES | Rango-impB inh | TDP1 block | ALOX12 inh | Rango dissoc inh | ClpP mod | TSG101-PTAP inh
O=C(NC(=S)Nc1ccccc1)C1CCCCC1 | i | i | i | i | i | i
Cn1c(O)c(N=NC(=O)CNC(=O)c2ccccc2)c2ccccc21 | i | nt | i | i | nt | i
Cc1cc(C)n(CCC(=O)NCC23CCC=C2N(CC2CC2)C(=O)CC3)n1 (configuration not stated) | nt | nt | i | nt | nt | nt
Nc1ccc(C(=O)Nc2ccc3cc(S(=O)(=O)O)ccc3c2)cc1 | i | nt | i | i | nt | i
COc1ccccc1CN1CCC2(CCC(CNC(=O)c3ccccc3N(C)C)O2)CC1 (configuration not stated) | nt | nt | i | nt | nt | nt
O=C(c1cc2ccccc2o1)N1CCN(Cc2nc3ccccc3s2)CC1 | nt | nt | 18µM | nt | i | nt
Cc1cccc(OCC2(CNC3CCOCC3)C[C@@H](O)[C@@H](O)C2)n1 (some centres not stated) | nt | nt | 25µM | nt | nt | nt
COC[C@H]1CCCN1c1ccc2c(c1)O[C@@H](COCc1ccccc1)CN([C@H](C)c1ccccc1)S2(=O)=O | nt | nt | i | nt | 5.62µM | nt
COC(=O)C1=C(C)N(Cc2ccccc2)C(=S)NC1c1ccc(Cl)cc1 (configuration not stated) | nt | nt | 35µM | nt | nt | nt
CCCC(=O)NC(c1ccco1)c1cc([N+](=O)[O-])c2cccnc2c1O (configuration not stated) | i | i | i | i | nt | i
Cc1ccc2[nH]c(C(=O)NCc3ccco3)cc2c1 | nt | nt | i | nt | nt | nt
CCOc1ccc(NC(=S)Nc2cc(C)[nH]n2)cc1 | i | i | 40µM | i | nt | i
COc1cc(/C=C/c2cc[n+](C)cc2)ccc1OCC(=O)Nc1ccc(Cl)c(Cl)c1 | ? | nt | 50µM | ? | nt | i
CC(CCc1ccc(O)cc1)NCc1ccc(Br)cc1 (configuration not stated) | i | nt | 13µM | i | i | i
COC(=O)Cc1[nH]nc2c1C(c1cc(OC)c(OC)c(OC)c1)C(C#N)=C(N)O2 (configuration not stated) | i | i | i | i | i | i
Cc1ccc(N2NC(=O)/C(=C/c3ccc(-c4ccc(Cl)c(C(=O)O)c4)o3)C2=O)cc1 | ? | i | ? | i | nt | i
O=C1NN(c2ccc(Cl)cc2)C(=O)/C1=C\c1ccc(-c2cccc(C(=O)O)c2)o1 | ? | nt | 39.8µM | i | nt | i
COc1cccc(NC(=O)CN(C)CC(=O)NCc2ccco2)c1 | i | i | i | i | i | i
COc1cccc(Nc2nn3c(=O)c4ccccc4nc3s2)c1 | i | i | nt | ? | nt | i
CC1CCN(C(=S)c2cn(Cc3cccc(F)c3)c3ccccc23)CC1 | i | i | 45µM | i | nt | i
CCOc1cc(C2CC(=O)N3CN(c4ccccc4)CSC3=C2C#N)cc(Br)c1O (configuration not stated) | nt | nt | 1.8µM | nt | nt | nt
Cc1cc(C)c(S(=O)(=O)N2CCOC23CCN(C(=O)CCc2ccccc2)CC3)c(C)c1 | nt | nt | i | nt | nt | nt
COc1cc(/C=C(\C#N)c2nc3ccc(C)cc3[nH]2)c([N+](=O)[O-])cc1OC | i | i | i | i | i | i
COc1ccccc1C(=O)NC(=S)/C=C1/N(C)c2ccccc2C1(C)C | i | i | 28µM | ? | i | i
Cc1ccc(-c2cc(C(F)(F)F)n3nc(C)c(Cl)c3n2)cc1 | nt | nt | i | nt | nt | nt
Nc1ccc(N(c2ccccc2)c2ccc(N)cc2)cc1 | i | i | i | i | 35µM | i
COc1ccc(NC(=O)NCc2cccnc2)c(OC)c1 | i | i | i | i | i | i
O=C(COC(=O)C1(c2ccc(F)cc2)CCCC1)c1ccc(Cl)cc1 | nt | nt | i | nt | nt | nt
COCCCOc1ccnc(CS(=O)c2nc3ccccc3[nH]2)c1C (configuration not stated) | i | i | 44.7µM! | i | i | i

Assay outcomes deposited in PubChem BioAssay by National Center for Advancing Translational Sciences (NCATS).
